This is a sample that favours compounds with a hit; in the whole collection about 14% have one here.
HADH2 inhib = qHTS Assay for Inhibitors of HADH2 (Hydroxyacyl-Coenzyme A Dehydrogenase, Type II); 3-hydroxyacyl-CoA dehydrogenase type-2 (Homo sapiens), Q99714; recombinant HADH2, NADH fluorescence, beta-hydroxybutyryl-CoA; Potency, µM (series often up to 57.1 µM), for inactives: at the highest dose activity change, negative = inhibition, usual class: inhibitors; hit rate 3.4% among 73,000; AID 886, 2007; note: potency is the fitted concentration of half-maximal effect; % is set by controls: 0 for no effect and ±100 for the full control effect; nearly all actives have a fitted effect of over 60% in size
Target sequence (Q99714 whole entry, looked up, one chain of several): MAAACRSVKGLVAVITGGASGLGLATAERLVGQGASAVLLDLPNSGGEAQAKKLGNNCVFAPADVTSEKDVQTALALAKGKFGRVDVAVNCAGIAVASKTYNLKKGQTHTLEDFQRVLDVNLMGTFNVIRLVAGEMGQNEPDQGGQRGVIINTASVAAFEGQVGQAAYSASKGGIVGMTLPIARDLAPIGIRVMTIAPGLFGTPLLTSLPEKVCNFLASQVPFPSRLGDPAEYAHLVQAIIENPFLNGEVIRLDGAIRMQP
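20 nM HADH2 + cpd, 15 min RT; add 1 mM NAD+/90 uM beta-hydroxybutyryl-CoA; kinetic fluorescence 360/450 nm, 4 min. Tris-HCl pH 9.0, 0.01% Tween-20.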
A350 autofl = qHTS Assay for Spectroscopic Profiling in A350 Spectral Region | max dye-equivalent concentration, M | AID 590, 2007 | hit rate 11% among 59,000 | Compound autofluorescence, 340/450 nm, Alexa 350 dye-equivalents; active compounds read high; in the data active = max dye-equivalent concentration above about 10 nM; inconclusive = mostly about 1.1 nM to 9.6 nM
CRE Fsk mod = Cell signaling CRE-BLA (Fsk stim) | CHO CRE-bla reporter (cAMP response element driving beta-lactamase), forskolin EC10, beta-lactamase ratio | hit rate 2.5% among 71,000 | AID 662, 2007 | Potency, µM (series often up to 38.2 µM), inactives show top-dose activity change, negative = inhibition, usual class: activators; active = well fitted activation curve with a large enough effect in the signal ratio, with a control signal flat, not every such curve was filed as active; inconclusive = small, poorly fitted or top-dose-only effect, or effect the other way, or a change in a side signal; the % refers to the signal ratio; note: potency is the fitted concentration of half-maximal effect; % of control where 0% means no effect
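Forskolin analogue NKH 477 at EC10 stimulated CRE-driven beta-lactamase in CHO cells alongside compound dilution series. Beta-lactamase was measured with CCF4, excitation 405 nm, emission ratio 460/530 nm.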
4MU fluor = qHTS Assay for Spectroscopic Profiling in 4-MU Spectral Region. max dye-equivalent concentration, M. compound autofluorescence, 340/450 nm, 4-MU equivalents; active compounds read high. hit rate 11% among 59,000; in the data active = max dye-equivalent concentration above about 10 nM; inconclusive = mostly about 1.1 nM to 9.6 nM
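Compounds in 100 mM Tris, pH 8.0, sat 15 min at room temperature before fluorescence was read at 340 nm excitation/450 nm emission; a per-plate six-point 4-MU standard curve converted signals to dye-equivalent concentration at each compound concentration.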
HSD17B inhib = qHTS Assay for Inhibitors of HSD17B4, hydroxysteroid (17-beta) dehydrogenase 4. 3-hydroxyacyl-CoA dehydrogenase type-2 (Homo sapiens), Q99714. recombinant HSD17B10, NADH fluorescence kinetic. Potency, µM (titrated, usually from 57.1 µM), without a hit: at the highest dose activity change, negative = inhibition, most hits filed as inhibitors. hit rate 7.6% among 75,000;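 note: the protocol describes HADH2 (HSD17B10) and not the HSD17B4 of the title; potency is the fitted concentration of half-maximal effect; % is set by controls: 0 for no effect and ±100 for the full control effect; nearly all actives have a fitted effect of over 70% in size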
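20 nM HADH2, pH 9.0 Tris/Tween; cpd preinc 15 min RT; start w/ 1 mM NAD+ + 90 uM b-hydroxybutyryl-CoA; kinetic fluor ex360/em450 q30s x 4 min; delta last-first.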
AID923 = qHTS Assay for Allosteric/Competitive Inhibitors of Caspase-1: Spectroscopic Profiling in AFC Spectral Region | Potency, µM (top dose mostly 57.5 µM), without a hit: at the top dose fluorescence increase, hits mostly activators | AID 923, 2007 | compound fluorescence, AFC spectral region (405/520 nm) | hit rate 1.1% among 75,000; note: potency is the fitted concentration of half-maximal effect; 0% is about no effect
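Compound autofluorescence profiled at 405 nm ex/520 nm em during kinetic caspase 1 run (50 nM enzyme, 5 uM Ac-WEHD-AFC, HEPES pH 7.5, 10 mM DTT). Titration up to 57 uM; baseline from regression intercept, normalized to AFC standard curve.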
Numbers without * were called inactive; i = inactive; ? = inconclusive; / = not tested or not shown; [ ] = dose if it differs, or a comment. Unless noted, calls come from the whole dose curve; as a rule, active = well fitted curve in the direction sought with a large enough effect; inconclusive = small, poorly fitted or top-dose-only effect, or another doubt; inactive = no such curve, though single readings can be large; an effect the other way counts as inactive or inconclusive.

SMILES	HADH2 inhib	A350 autofl	CRE Fsk mod	4MU fluor	HSD17B inhib	AID923
COC(=O)[C@@]1(Cc2ccc(F)cc2)[C@H]2c3cc(C(=O)N(C)C)n(Cc4cc(F)c(F)c(F)c4)c3C[C@H]2CN1C(=O)c1ccccc1	3%	/	5%	/	3%	3%
Cn1c(C(=O)N2CCc3ccccc3C2)cc2oc3ccccc3c21	?	/	/	/	?	1%
CCn1c(CSc2nc(C)cc(C)n2)nnc1SCC(=O)Nc1ccccc1	3%	1.7e-08M*	12%	1.5e-08M*	7%	1%
COC(=O)C1=C(N)Oc2cc(C)n(Cc3cccnc3)c(=O)c2C1c1ccccc1OC (configuration not stated)	-2%	3.4e-08M*	5%	2.4e-08M*	-4%	-1%
COc1ccc(C(=O)N2CCC3(CCCN(Cc4cc(C(F)(F)F)cc(C(F)(F)F)c4)C3)CC2)cc1	1%	i	0%	i	-9%	3%
CCCn1c(-c2ccc(F)cc2)nc2c(NC3CCN(Cc4ccccc4)CC3)nc(C)nc21	?	/	6%	/	32µM*	1%
CCOC(=O)c1ccc2[nH]c(C)c(CCC(C)=O)c(=O)c2c1	24%	/	2%	/	25µM*	-4%
Fc1ccc(Nc2nc(-c3ccoc3)nc3ccccc23)cc1	-4%	i	?	i	?	3%
CCCC(=O)Nc1nc2ccc(OC)cc2s1	-17%	/	13%	/	-10%	3%
Cc1cccc2nc(CSCc3ccco3)cn12	-16%	?	-14%	i	-24%	4%
O=C(CN1CCN(c2ccc(Cl)cc2)CC1)Nc1ccc(F)cc1	4%	i	5%	i	-5%	0%
N#Cc1cccc(-c2nc(NCc3cccs3)c3ccccc3n2)c1	-14%	i	?	i	?	1%
COc1ccc(CCNc2nc(-c3ccco3)cc(C(F)(F)F)n2)cc1OC	-16%	i	?	i	0%	2%
Cn1c(=O)c2c(nc(CN3CCN(c4ccccc4F)CC3)n2CCN2CCOCC2)n(C)c1=O	2%	1.6e-08M*	?	1.4e-08M*	?	3%
CC(C)c1ccccc1S(=O)(=O)c1cc(N)c2ncccc2c1[N+](=O)[O-]	-25%	/	/	/	16%	-2%
COc1ccc(NC(=O)N(CCCN(C)C)Cc2cc3cc(OC)ccc3[nH]c2=O)cc1	-19%	7.7e-08M*	7%	7e-08M*	32µM*	1%
CCN(CC)CCN1C(=O)c2ccccc2NC1c1cc(OC)c(OC)c(OC)c1 (configuration not stated)	/	7.4e-07M*	/	6.6e-07M*	/	/
COC(=O)c1ccccc1NC(=O)c1ccc2c(c1)C(=O)N(Cc1ccco1)C2=O	-21%	6e-08M*	-1%	4.5e-08M*	?	-1%
COC(=O)NC(c1cccc(F)c1)C(C(C)=O)C(=O)OC (configuration not stated)	14%[11.4 µM]	/	/	/	3%[11.4 µM]	5%[11.5 µM]
NC(=O)NC(=O)[C@H]1CCCC[C@@H]1C(=O)O	-12%[11.4 µM]	i	-4%[7.6 µM]	i	5%[11.4 µM]	1%[11.5 µM]
CN(N=O)C(=O)N[C@H]1[C@@H](O)[C@H](O)[C@H](CO)O[C@@H]1O	7%[25.6 µM]	i	2%[17.1 µM]	i	2%[25.6 µM]	1%[25.7 µM]
CN(C)CCCSc1ccccc1NC(=O)/C=C\c1ccccc1	6%	/	?	/	-4%	-2%
Cc1nc(Cl)sc1C(=O)O	0%	4.6e-08M*	9%	3.9e-08M*	13%	2%
O=C(Nc1cccc(-c2cn3ccsc3n2)c1)c1ccccc1	30%	i	16%	i	?	2%
Clc1ccc(C2=Nn3c(nnc3-c3n[nH]c4c3CCC4)SC2)cc1	13%	3e-08M*	2.5µM*	2.7e-08M*	-12%	0%
SMILES	HADH2 inhib	A350 autofl	CRE Fsk mod	4MU fluor	HSD17B inhib	AID923
Cc1nc(NCc2ccccc2)c2nc(-c3ccccc3)n(CCN3CCCC3)c2n1	-21%	/	8%	/	25µM*	1%
CN(C)CCOC(=O)c1ccc(N)cc1	-4%[11.4 µM]	i	9%[7.6 µM]	i	2%[11.4 µM]	2%[11.5 µM]
Nc1sc2c(c1C(=O)NC1CCS(=O)(=O)C1)CCCC2 (configuration not stated)	-5%	/	-1%	/	25µM*	-6%
COC(=O)N1CCC2(CCCN(Cc3nccs3)C2)CC1	-1%	i	2%	i	7%	1%
Cc1cc(C)nc(Nc2nc(C)c3cc4c(cc3n2)OCO4)n1	?	2.2e-07M*	3%	2.1e-07M*	16µM*	3%
COc1ccc(C(=O)N2CCC3(CCN(Cc4ccccc4)CC3)CC2)cc1	6%	i	-5%	i	-5%	5%
Cc1noc(C)c1-c1nc(NC2CC2)c2ccccc2n1	1%	i	?	i	-3%	4%
Cc1nc(NCc2ccccc2)c2nc(-c3ccccc3)n(CCCN3CCOCC3)c2n1	?	/	?	/	25µM*	-2%
C=C(C)OC(C)=O	-1%	/	0%	/	?	-2%
COC(=O)c1sc2nc(-c3ccccc3)nc(N3CCN(C)CC3)c2c1C	3%	1.8e-08M*	19%	2.2e-08M*	32µM*	-1%
O=C1C[C@H](c2ccccc2)Oc2cc(O)cc(O)c21	?	i	13%	i	-8%	-1%
COc1ccc(CNC(=O)c2ccc(N3CCCC3=O)cc2)cc1	4%	1.3e-08M*	3%	1.3e-08M*	-5%	3%
Cc1ccc(C)c(NS(=O)(=O)c2cc(C(=O)O)ccc2Cl)c1	-3%	/	/	/	9%	0%
COc1ccc(CNc2ccnc(-c3ccccc3OC)n2)c(OC)c1	7%	i	12%	i	1%	2%
CCOc1ccc2[nH]c(=O)c(CN(Cc3ccccc3)C(=O)N3CCCC3)cc2c1	9%	8.8e-08M*	8%	7.4e-08M*	?	0%
COc1cccc(N2CCN(Cc3nc(N)nc(Nc4ccccc4)n3)CC2)c1	?	5.3e-06M*	-8%	4.2e-06M*	?	3%
CSc1nc(N)nc(SC2C=CCCC2)c1C#N (configuration not stated)	1%	i	13µM*	i	-21%	-3%
Cc1cc(N2CCN(C(=O)c3ccco3)CC2)nc(-c2ccccc2)n1	0%	1.1e-08M*	1%	1.1e-08M*	-1%	0%
C=CCNc1ncnc2c1[nH]c1ccccc12	12%	2.9e-08M*	6%	2.6e-08M*	32µM*	1%
CC(=O)C1=C(O)C(=O)N(c2cc(C(C)(C)C)on2)C1c1ccc(C(C)C)cc1 (configuration not stated)	-10%	1.2e-08M*	4%	1.3e-08M*	-1%	1%
CCOc1ccc(C2CC(=O)NC3=C2C(=O)CCC3)cc1 (configuration not stated)	-5%	i	7%	i	1%	-1%

Source: PubChem
